Records with an inconclusive call do not appear. Activity calls are given as the source filed them. Unless noted, calls follow the shape of the full dose curve.
Columns and labels:
[1] = Nuclear factor erythroid 2-related factor 2/antioxidant responsive element (Nrf2/ARE) small molecule agonists: qHTS cell viability counter screen in human keratinocytes (AID 1919968; active = well fitted curve in the direction sought with a large enough effect in the repeat runs; an effect the other way counts as inactive or inconclusive; also: nearly all actives have a fitted effect of over 55% in size)
Method in brief: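 CellTiter-Fluor fluorescence, read 1 h after reagent, gave viability in the same wells as the ARE-luciferase assay. KeratinoSens cells (1,500/well) had 23 h compound exposure at 37 C/5% CO2 following 5 h plating.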

[2] = Nuclear factor erythroid 2-related factor 2/antioxidant responsive element (Nrf2/ARE) small molecule agonists: luciferase reporter gene qHTS assay in human keratinocytes (AID 1919969); also: nearly all actives have a fitted effect of over 35% in size
[3] = target: Gonadotropin-releasing hormone receptor (Homo sapiens) (UniProt P30968); assay: Human gonadotropin-releasing hormone receptor (GnRHR) small molecule agonists, calcium flux assay in GnRHR-HEK293 cells (AID 1920063); also: nearly all actives have a fitted effect of over 35% in size
Sequence of Gonadotropin-releasing hormone receptor (Homo sapiens) (P30968 whole entry, looked up): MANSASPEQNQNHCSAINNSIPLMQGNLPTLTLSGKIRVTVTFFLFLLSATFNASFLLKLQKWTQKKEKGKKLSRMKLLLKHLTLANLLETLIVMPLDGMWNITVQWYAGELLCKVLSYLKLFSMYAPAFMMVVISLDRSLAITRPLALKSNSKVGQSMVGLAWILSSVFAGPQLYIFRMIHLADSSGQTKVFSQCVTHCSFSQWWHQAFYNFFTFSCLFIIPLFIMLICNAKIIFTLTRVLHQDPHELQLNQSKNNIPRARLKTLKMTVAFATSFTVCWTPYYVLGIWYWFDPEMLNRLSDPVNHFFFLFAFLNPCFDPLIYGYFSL
Method in brief: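 Agonist mode: compounds at 15 concentrations, in triplicate, went onto calcium dye-loaded GnRHR-HEK293 cells. Intracellular calcium was then followed as 480/540 nm fluorescence at 1 s intervals over 3 min.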

[4] = target: KiSS-1 receptor (Homo sapiens) (UniProt Q969F8); assay: Human kisspeptin (KISS1R) small molecule agonists, calcium flux assay in KISS1R-HEK293 cells (AID 1920064; active = well fitted curve in the direction sought with a large enough effect in the repeat runs; an effect the other way counts as inactive or inconclusive)
Sequence of KiSS-1 receptor (Homo sapiens) (Q969F8 whole entry, looked up): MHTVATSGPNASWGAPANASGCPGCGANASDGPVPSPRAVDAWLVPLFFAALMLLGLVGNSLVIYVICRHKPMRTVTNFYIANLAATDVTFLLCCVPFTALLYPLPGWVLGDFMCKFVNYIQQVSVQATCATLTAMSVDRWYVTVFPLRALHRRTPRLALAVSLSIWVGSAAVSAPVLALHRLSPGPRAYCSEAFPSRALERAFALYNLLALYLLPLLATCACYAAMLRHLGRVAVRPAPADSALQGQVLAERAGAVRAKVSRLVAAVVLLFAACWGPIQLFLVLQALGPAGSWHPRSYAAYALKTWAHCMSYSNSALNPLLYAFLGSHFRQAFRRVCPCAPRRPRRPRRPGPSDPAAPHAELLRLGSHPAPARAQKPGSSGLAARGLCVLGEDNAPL
Method in brief: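 Agonist mode: intracellular calcium rise tracked at 1 s intervals over 3 min (480/540 nm) immediately after compound addition to dye-loaded KISS1R-HEK293 stable cells. Each compound tested at 15 concentrations in triplicate.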

[5] = p53 small molecule agonists, cell-based qHTS assay with rat liver microsomes (AID 1963578)
Method in brief: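 Compound in DMSO added to p53RE-bla cells 5 h post-plating; rat microsomes/NADPH 0.5 mg/mL final; 16 h, 37 C; LiveBLAzer 2 h RT.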

[6] = p53 small molecule agonists, cell-based qHTS assay with human liver microsomes: qHTS cell viability counter screen (AID 1963579); also: nearly all actives have a fitted effect of over 45% in size
Method in brief: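 HLM-supplemented (0.5 mg/mL final) and NADPH-supplemented (0.5 mg/mL final) p53RE-bla cultures, 4,000 cells per well, were dosed with compounds in DMSO for 16 h at 37 C; luminescent ATP detection (CellTiter-Glo, 30 min, room temperature) quantified surviving cells.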

[7] = p53 small molecule agonists, cell-based qHTS assay with rat liver microsomes: qHTS cell viability counter screen (AID 1963580); also: nearly all actives have a fitted effect of over 45% in size
Method in brief: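 Luminescent ATP readout (CellTiter-Glo, 30 min at room temperature) reports viability of p53RE-bla HCT-116 cells after 16 h at 37 C with test compounds under metabolic activation by rat liver microsomes and NADPH at 0.5 mg/mL final each.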

[8] = p53 small molecule agonists, cell-based qHTS assay: qHTS cell viability counter screen (AID 1963581); also: nearly all actives have a fitted effect of over 45% in size
Method in brief: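 Counter screen read by CellTiter-Glo luminescence (ATP content, 30 min at room temperature), run in the same wells as the beta-lactamase reporter read. HCT-116 p53RE-bla cells saw compounds for 16 h at 37 C.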

[9] = p53 small molecule agonists, cell-based qHTS assay (AID 1963582; active = well fitted activation curve with a large enough effect in the signal ratio in the repeat runs, not every such curve was filed as active; the % refers to the signal ratio)
Method in brief: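 Read-out is beta-lactamase FRET fluorescence after 2 h at room temperature with LiveBLAzer B/G substrate. p53 response element-bla cells were treated 16 h at 37 C with compounds in DMSO, added 5 h after seeding.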

[10] = target: 5-hydroxytryptamine receptor 2A (Homo sapiens) (UniProt P28223); assay: 5-hydroxytryptamine receptor 2A (HTR2A) small molecule antagonists, cell-based qHTS assay (AID 1963586); also: nearly all actives have a fitted effect of over 45% in size
Sequence of 5-hydroxytryptamine receptor 2A (Homo sapiens) (P28223 whole entry, looked up): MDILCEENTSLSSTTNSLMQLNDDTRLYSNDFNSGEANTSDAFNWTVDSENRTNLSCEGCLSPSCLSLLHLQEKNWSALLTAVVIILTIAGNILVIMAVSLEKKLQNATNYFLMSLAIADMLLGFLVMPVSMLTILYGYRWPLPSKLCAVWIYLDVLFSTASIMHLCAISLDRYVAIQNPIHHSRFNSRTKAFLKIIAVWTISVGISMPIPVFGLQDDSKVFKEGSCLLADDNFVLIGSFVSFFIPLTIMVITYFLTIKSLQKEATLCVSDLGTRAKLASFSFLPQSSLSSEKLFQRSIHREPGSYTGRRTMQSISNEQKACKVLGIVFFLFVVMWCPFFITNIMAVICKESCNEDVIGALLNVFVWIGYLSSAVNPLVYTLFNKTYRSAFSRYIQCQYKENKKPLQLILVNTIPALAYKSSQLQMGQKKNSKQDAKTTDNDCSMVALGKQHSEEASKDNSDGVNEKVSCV
Method in brief: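 CHO cells stably expressing human HTR2A were plated for 18 h at 37 C, then loaded with calcium dye for 1 h. Compounds were preincubated 5 min at room temperature before DOI (4 nM solution) was added. Kinetic fluorescence was read for 3 min.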

[11] = target: 5-hydroxytryptamine receptor 2A (Homo sapiens) (UniProt P28223); assay: 5-hydroxytryptamine receptor 2A (HTR2A) small molecule agonists, cell-based qHTS assay (AID 1963587); also: nearly all actives have a fitted effect of over 30% in size
Method in brief: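 HTR2A-CHO cells, plated 18 h at 37 C/5% CO2, dye-loaded 1 h at 37 C; compounds in DMSO added by pin tool (agonist mode). Intracellular calcium flux read as kinetic fluorescence on FDSS over 2 min at 1 s intervals.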

[12] = target: Muscarinic acetylcholine receptor M1 (Homo sapiens) (UniProt P11229); assay: Cholinergic receptor muscarinic 1 (CHRM1) small molecule antagonists, cell-based qHTS assay (AID 1963588); also: nearly all actives have a fitted effect of over 40% in size
Sequence of Muscarinic acetylcholine receptor M1 (Homo sapiens) (P11229 whole entry, looked up): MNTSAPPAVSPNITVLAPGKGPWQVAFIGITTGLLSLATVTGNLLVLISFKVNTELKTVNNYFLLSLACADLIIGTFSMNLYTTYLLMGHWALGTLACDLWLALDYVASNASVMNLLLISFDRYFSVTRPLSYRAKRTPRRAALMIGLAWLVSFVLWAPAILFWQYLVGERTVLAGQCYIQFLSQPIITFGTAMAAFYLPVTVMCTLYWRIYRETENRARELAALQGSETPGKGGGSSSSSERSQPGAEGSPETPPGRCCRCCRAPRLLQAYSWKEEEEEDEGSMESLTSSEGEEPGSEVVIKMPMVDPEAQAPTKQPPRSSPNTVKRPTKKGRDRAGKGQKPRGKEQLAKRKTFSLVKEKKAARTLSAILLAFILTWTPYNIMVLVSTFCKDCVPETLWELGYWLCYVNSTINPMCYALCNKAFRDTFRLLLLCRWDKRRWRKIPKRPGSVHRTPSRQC
Method in brief: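 Compounds were tested at 15 concentrations in three independent runs. Dye-loaded CHRM1-CHO cells were exposed 5 min at room temperature before stimulation by acetylcholine added at 50nM. Intracellular calcium was read kinetically on FDSS for 3 min.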

[13] = target: Muscarinic acetylcholine receptor M1 (Homo sapiens) (UniProt P11229); assay: Cholinergic receptor muscarinic 1 (CHRM1) small molecule agonists, cell-based qHTS assay (AID 1963589); also: nearly all actives have a fitted effect of over 35% in size
Method in brief: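 Agonist-mode calcium-flux screen: compounds at 15 concentrations, three independent runs, were pin-transferred onto dye-loaded human CHRM1-CHO cells. Fluorescence was then recorded kinetically every second over minutes.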

[14] = cAMP Responsive Elements (CRE) small molecule antagonists, cell-based qHTS assay (AID 1963591; active = well fitted inhibition curve with a large enough effect in the signal ratio in the repeat runs, not every such curve was filed as active; the % refers to the signal ratio)
Method in brief: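 Antagonist mode: compounds are added alongside the adenylyl cyclase activator NKH477 (0.25 uM final) to CRE-bla HEK293T cells for 3 h. LiveBLAzer FRET substrate, 2 h at room temperature, reports bla expression.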

[15] = target: D(2) dopamine receptor (Homo sapiens) (UniProt P14416); assay: Dopamine D2 receptor (DRD2) small molecule agonists, cell-based qHTS assay (AID 1963594); also: nearly all actives have a fitted effect of over 35% in size
Sequence of D(2) dopamine receptor (Homo sapiens) (P14416 whole entry, looked up): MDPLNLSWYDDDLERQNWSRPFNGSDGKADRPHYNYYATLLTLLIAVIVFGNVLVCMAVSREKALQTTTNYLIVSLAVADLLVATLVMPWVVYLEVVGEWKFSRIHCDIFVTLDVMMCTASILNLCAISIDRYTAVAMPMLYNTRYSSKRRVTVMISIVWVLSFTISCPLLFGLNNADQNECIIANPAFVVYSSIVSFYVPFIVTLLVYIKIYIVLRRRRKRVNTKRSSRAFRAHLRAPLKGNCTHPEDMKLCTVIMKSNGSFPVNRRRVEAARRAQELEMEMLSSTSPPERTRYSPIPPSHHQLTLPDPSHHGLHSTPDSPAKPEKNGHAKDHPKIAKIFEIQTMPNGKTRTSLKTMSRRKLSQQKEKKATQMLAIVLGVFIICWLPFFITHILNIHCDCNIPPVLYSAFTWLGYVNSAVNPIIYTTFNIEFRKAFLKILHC
Method in brief: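 HEK293 cells stably expressing DRD2 were cultured 24 h at 37 C, then given Ro20-1724 (0.1 mM final) and compounds for 10 min at room temperature. NKH477 (200nM) was then added for 30 min. cAMP was read by HTRF.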

[16] = G protein-coupled receptor (GPCR) small molecule agonists, calcium flux assay: HEK293 wild type cell line counter screen (AID 1920065)
Method in brief: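 Calcium flux counter screen: compound added in agonist mode at 15 concentrations in triplicate to dye-loaded parental HEK293 cells. Fluorescence (480/540) read kinetically for 3 min; ATP served as positive control.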

[17] = cAMP Responsive Elements (CRE) small molecule agonists, cell-based qHTS assay (AID 1963590)
Method in brief: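 Agonist mode: compound added to CRE-bla HEK 293T cells (2,000/well, 18 h after plating) for 3 h at 37 C/5% CO2. Reporter activity detected via FRET beta-lactamase substrate, 2 h room-temperature loading.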

[18] = target: Beta-2 adrenergic receptor (Homo sapiens) (UniProt P07550); assay: Adrenergic beta2 receptor (ADRB2) small molecule antagonists, cell-based qHTS assay (AID 1963592); also: series mostly up to about 92 µM; nearly all actives have a fitted effect of over 50% in size
Sequence of Beta-2 adrenergic receptor (Homo sapiens) (P07550 whole entry, looked up): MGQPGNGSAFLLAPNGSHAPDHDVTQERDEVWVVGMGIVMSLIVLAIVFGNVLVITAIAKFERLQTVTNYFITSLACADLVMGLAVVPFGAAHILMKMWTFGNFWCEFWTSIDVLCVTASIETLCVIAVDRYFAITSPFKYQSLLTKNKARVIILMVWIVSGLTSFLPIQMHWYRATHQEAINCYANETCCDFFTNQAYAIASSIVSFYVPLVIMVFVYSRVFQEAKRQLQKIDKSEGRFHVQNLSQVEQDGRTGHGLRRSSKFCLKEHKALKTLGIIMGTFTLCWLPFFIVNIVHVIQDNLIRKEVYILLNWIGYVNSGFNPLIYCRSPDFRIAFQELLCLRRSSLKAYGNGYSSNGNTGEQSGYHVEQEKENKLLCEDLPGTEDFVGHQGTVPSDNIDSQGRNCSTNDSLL
Method in brief: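 Assay format: CHO-ADRB2 cells, 18-20hr seeding at 37C/5% CO2, then compound plus 1nM isoproterenol agonist mix for 0.5hr RT. Homogeneous time-resolved fluorescence cAMP detection after 1hr, expressed as 665/615 nm ratio.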

[19] = target: Beta-2 adrenergic receptor (Homo sapiens) (UniProt P07550); assay: Adrenergic beta2 receptor (ADRB2) small molecule agonists, cell-based qHTS assay (AID 1963593);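 also: CHO cells stably overexpressing human ADRB2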
Method in brief: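 CHO cells stably over-expressing ADRB2 were plated overnight at 37C, then dosed with compounds plus a stimulation mix containing 100uM IBMX and 25uM Ro-20-1724 for 0.5hr at room temperature. cAMP was measured by HTRF competition, 1hr.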

[20] = target: D(2) dopamine receptor (Homo sapiens) (UniProt P14416); assay: Dopamine D2 receptor (DRD2) small molecule antagonists, cell-based qHTS assay (AID 1963595; active = well fitted inhibition curve with a large enough effect in the signal ratio in the repeat runs, with a control signal flat; the % refers to the signal ratio)
Method in brief: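 HEK293 cells stably expressing DRD2 were preincubated with 0.1 mM Ro20-1724, then with compound for 10 min at room temperature. Cells were stimulated with 200 nM NKH477 plus 12 nM quinpirole for 30 min, and cAMP was read by HTRF.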
% is scaled to controls: 0 for no effect and ±100 for the full control effect.

O=C(/C=C/c1ccc(O)c(O)c1)O[C@@H]1C[C@](O)(C(=O)O)C[C@@H](O)[C@H]1O
inactive: Potency [1] | Potency [2] | Potency [3] | outcome [4] | Potency [5] | Potency [6] | Potency [7] | Potency [8] | Potency [9] | Potency [10] | Potency [11] | Potency [12] | Potency [13] | Potency [14] | Potency [15]

Cc1cc(C)n(CO)n1
inactive: Potency [1] | Potency [2] | Potency [3] | outcome [4] | outcome [16] | Potency [6] | Potency [7] | Potency [9] | Potency [10] | Potency [11] | Potency [12] | Potency [13] | Potency [17] | Potency [14] | Potency [18] | Potency [19] | Potency [15] | Potency [20]

CC(C)(C)c1cc(C=O)cc(C(C)(C)C)c1O
inactive: Potency [1] | Potency [2] | Potency [3] | outcome [4] | Potency [5] | Potency [6] | Potency [7] | Potency [8] | Potency [9] | Potency [10] | Potency [11] | Potency [13] | Potency [17] | Potency [14] | Potency [18] | Potency [15] | Potency [20]

O=[N+]([O-])c1ccc2[nH]ncc2c1
inactive: Potency [1] | Potency [2] | Potency [3] | outcome [4] | Potency [5] | Potency [6] | Potency [7] | Potency [8] | Potency [9] | Potency [10] | Potency [12] | Potency [13] | Potency [14] | Potency [18] | Potency [15] | Potency [20]

CC(C)=CCC/C(C)=C/CC/C(C)=C/CCC(=O)OC/C=C(\C)CCC=C(C)C
inactive: Potency [1] | Potency [2] | Potency [3] | outcome [4] | Potency [5] | Potency [6] | Potency [7] | Potency [8] | Potency [9] | Potency [10] | Potency [11] | Potency [12] | Potency [13] | Potency [17] | Potency [14] | Potency [18] | Potency [15] | Potency [20]

CCN[C@@H]1C[C@H](N)[C@@H](OC2OC(CN)=CCC2N)[C@H](O)[C@H]1O[C@H]1OC[C@](C)(O)[C@H](NC)[C@H]1O (stereo partly specified)
inactive: activity change, negative = cytotoxicity [1] -5.32% [at 0.349 µM] | activity, positive = activation [2] 8.13% [at 0.349 µM] | activity change [3] -1.46% [at 0.217 µM, active compounds read high] | activation [4] -0.712% [at 0.29 µM] | activation [5] -0.776% [at 0.249 µM] | activity change, negative = cytotoxicity [6] 1.03% [at 0.249 µM] | activity change, negative = cytotoxicity [7] -10.4% [at 0.249 µM] | activity change, negative = cytotoxicity [8] -18.4% [at 0.249 µM] | activation [9] 5.55% [at 0.249 µM] | activation [17] -0.986% [at 0.349 µM] | activity change, negative = inhibition [14] -9.29% [at 0.349 µM] | activity change, negative = inhibition [18] -0.979% [at 0.349 µM] | activation [19] 7.07% [at 0.349 µM] | activation [15] -8.99% [at 0.349 µM] | activity change, negative = inhibition [20] 14.9% [at 0.348 µM]

CC[N+](CC)(CCNC(=O)C(=O)NCC[N+](CC)(CC)Cc1ccccc1Cl)Cc1ccccc1Cl
inactive: Potency [1] | Potency [2] | Potency [3] | outcome [4] | Potency [5] | Potency [6] | Potency [7] | Potency [8] | Potency [9] | Potency [10] | Potency [11] | Potency [13] | Potency [17] | Potency [14] | Potency [18] | Potency [15] | Potency [20]

— PubChem BioAssay (Tox21)
